This is a sample that favours compounds with a hit; in the whole collection about 1.1% have one here.
RGS4 inh: Inhibitors of Regulator of G Protein Signaling (RGS) 4: qHTS; Regulator of G-protein signaling 4 (Homo sapiens), P49798; Transcreener GDP fluorescence polarization, RGS4-accelerated GTP hydrolysis; Potency, µM (doses to about 114 µM), inactives show top-dose activity change, negative = inhibition, hits mostly inhibitors; actives 0.039% (n = 390,000); further: nearly all actives have a fitted effect of over 75% in size
Target sequence (P49798 whole entry, looked up): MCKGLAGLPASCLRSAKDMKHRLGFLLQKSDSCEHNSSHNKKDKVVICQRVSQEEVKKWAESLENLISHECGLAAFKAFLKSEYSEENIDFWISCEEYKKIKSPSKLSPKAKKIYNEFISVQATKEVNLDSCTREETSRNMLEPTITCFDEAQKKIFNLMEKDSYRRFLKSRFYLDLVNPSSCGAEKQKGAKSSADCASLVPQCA
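MLSMR compounds (23 nl, pin-transferred) preincubated 10 min at room temperature with a 500nM (2x) first reagent, then RGS4 at 900nM (2x) plus Transcreener GDP mix added; fluorescence polarization (620/688 nm) read before and after 90 min at 30 °C.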
mIDH1 inhibitor: qHTS for Inhibitors of mutant isocitrate dehydrogenase 1 (IDH1): qHTS; Isocitrate dehydrogenase [NADP] cytoplasmic (Homo sapiens), O75874; IDH1-R132H enzyme, NADPH consumption, diaphorase/resazurin fluorescence; Potency, µM (series often up to 76.6 µM), without a hit: top-dose activity change, negative = inhibition, most hits filed as inhibitors; actives 0.093% (n = 390,000); AID 602179, 2012; further: nearly all actives have a fitted effect of over 65% in size
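IDH1-R132H (0.5 ug/mL dispensed) in pH 7.5 Tris buffer was preincubated 30 min with compound, then given a substrate mix of 0.016 mM NADPH and 2 mM alpha-KG for 80 min at room temperature; remaining NADPH was read by diaphorase/resazurin fluorescence.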
rTrxR1 inhibitor: qHTS Assay for Inhibitors of Mammalian Selenoprotein Thioredoxin Reductase 1 (TrxR1): qHTS; Thioredoxin reductase 1, cytoplasmic (Rattus norvegicus), O89049; recombinant rTrxR1, NADPH fluorescence consumption, selenite substrate; actives 1% (n = 390,000); Potency, µM (highest dose often 114 µM), for inactives: at the highest dose activity change, negative = inhibition, hits mostly inhibitors; further: nearly all actives have a fitted effect of over 65% in size
Target sequence (O89049 whole entry, looked up): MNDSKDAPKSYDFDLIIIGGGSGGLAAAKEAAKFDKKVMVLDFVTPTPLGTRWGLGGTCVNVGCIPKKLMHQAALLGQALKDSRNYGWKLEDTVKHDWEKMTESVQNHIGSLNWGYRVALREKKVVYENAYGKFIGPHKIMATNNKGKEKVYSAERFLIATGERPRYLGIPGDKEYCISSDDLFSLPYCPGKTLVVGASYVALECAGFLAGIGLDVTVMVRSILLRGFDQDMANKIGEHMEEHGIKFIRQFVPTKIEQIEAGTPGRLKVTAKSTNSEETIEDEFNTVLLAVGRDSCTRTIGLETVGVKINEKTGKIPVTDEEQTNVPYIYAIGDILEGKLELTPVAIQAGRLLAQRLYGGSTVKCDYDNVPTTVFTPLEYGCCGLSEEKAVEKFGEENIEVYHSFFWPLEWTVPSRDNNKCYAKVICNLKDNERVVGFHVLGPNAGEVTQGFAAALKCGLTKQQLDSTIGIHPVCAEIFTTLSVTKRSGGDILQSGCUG
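Rat TrxR1 (90 nM in the dispensed reagent) was pre-reduced with 400 uM NADPH for 5 min at room temperature, then incubated with compound for 15 min. After 400 uM selenite was added, NADPH fluorescence (Ex 340/Em 450 nm) was followed for 8 min.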
TrxR1 substrate: qHTS Assay for Substrates of Mammalian Selenoprotein Thioredoxin Reductase 1 (TrxR1): qHTS; Potency, µM (titrated, usually from 114 µM), for the others: at the highest dose activity change, negative = substrate turnover; purified TrxR1 substrate turnover, NADPH consumption readout; Thioredoxin reductase 1, cytoplasmic (Rattus norvegicus), O89049; AID 588456, 2011; actives 0.01% (n = 390,000); further: nearly all actives have a fitted effect of over 50% in size
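Rat TrxR1, dispensed at 90 nM, was prereduced with 400 uM NADPH (final) for 5 min at ~22 deg C, then incubated with compound 15 min before 400 uM selenite. A first-read NADPH fluorescence drop versus no-compound background flagged substrates.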
Eya2 phos inh: qHTS Assay for Inhibitors of the Phosphatase Activity of Eya2; Protein phosphatase EYA2 (Homo sapiens), O00167; recombinant Eya2, OMFP fluorescence dephosphorylation (OMFP is methylfluorescein phosphate); Potency, µM (highest dose often 76.9 µM), without a hit: top-dose activity, negative = inhibition, actives largely listed as inhibitors; actives 0.006% (n = 330,000); AID 488837, 2010
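Eya2 (0.2 uM) preincubated 10 min at ambient with compound, then OMFP substrate added at 50 uM; 10 min reaction in 50 mM HEPES pH 7.5, 50 mM NaCl, 5 uM MgCl2, 0.05% BSA, 1 mM DTT. Fluorescence read at Ex 485/Em 525 nm.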
* marks the source's active call; other numbers are inactive results; i = inactive; ? = inconclusive; / = no result given; ! = a repeat was not active; [ ] = dose if it differs, or a comment. The call rests on the fitted dose curve; in most records, active means well fitted curve in the direction sought with a large enough effect; inconclusive means small, poorly fitted or top-dose-only effect, or another doubt; inactive means no such curve, though single readings can be large; an effect the other way counts as inactive or inconclusive. On the % scale 0 is the no-effect control and ±100 the full control effect; potency means the concentration at half of the fitted maximal effect.

SMILES	RGS4 inh	mIDH1 inhibitor	rTrxR1 inhibitor	TrxR1 substrate	Eya2 phos inh
O=C(CN1C(=O)C(=O)N(Cc2ccco2)C1=O)c1c[nH]c2ccccc12	-8%[56.9 µM]	-16%	14µM*	0%	4%
Cc1ccc(CNC(=O)CCS(=O)(=O)c2cccc3nonc23)cc1	-13%	8%	56µM*	-8%	-22%
O=C(NC1CCCC1)c1ccc2nc(-c3ccco3)c(-c3ccco3)nc2c1	-21%[11.4 µM]	4%	3.2µM*	9%[57.1 µM]	-8%
CC(=O)Oc1ccc(N2C(=O)C3C4C=CC(CO)(O4)C3C2=O)cc1 (stereo unspecified)	?	1%	3.2µM*	9%[57.1 µM]	-3%
O=C(CSc1oc(-c2ccc(F)cc2)nc1S(=O)(=O)c1ccccc1)c1ccc(Cl)cc1	-3%	0%	5%	3%[2.29 µM]	/
O=C(O)c1cccc(Nc2cc(Cl)c3nonc3c2[N+](=O)[O-])c1	-69%[56.9 µM]	8%	1.4µM*	-17%	11%
O=C1C(Cl)=C(O)C2(Cl)C(Cl)=C(Cl)C12Cl (stereo unspecified)	11%	-12%	6%[2.29 µM]	0%[2.29 µM]	/
O=C1CCC(C(=O)N2CCSCC2)CN1Cc1ccc(Cl)cc1 (stereo unspecified)	-28%	3%	45µM*	-8%	-6%
CCOC(=O)c1c(NC(=S)NC)sc2c1CC(C)(C)SC2	?	3%	11µM*	2%	2%
O=C(/C=C/c1ccco1)NCC1(c2ccccc2)CCCC1	-22%	9%	?	-7%	-1%
CCCCn1cnc2c(SCc3ccc([N+](=O)[O-])cc3)nc(N)nc21	28%	0%	5%	-4%	/
CC(/C=N/NC(=O)Cc1cccn1C)=C\c1ccccc1	8%	2%	50µM*	-7%	4%
CCC(C)(C)NC(=O)C(c1cccc(OC)c1OC)N(Cc1ccccc1)C(=O)CCC(=O)Nc1cc(C)on1 (stereo unspecified)	-22%	5%	2%	5%	-10%
CN(C)CCCNC(=O)c1cc(C(=O)C2CCCCC2)c[nH]1	18%	14%	17%	6%[57.1 µM]	11%
Cc1ccc(NC(=O)c2cc(N3C(=O)C=CC3=O)ccc2N2CCOCC2)cc1Cl	?	0%	3.5µM*	-9%	-1%
COc1ccc(OC)c(/C=C2\C=Cc3ccccc32)c1	/	/	5.6µM*	5%	/
CCCCn1c(N)c(N(CCOC)C(=O)C2CCN(S(=O)(=O)c3ccccc3)CC2)c(=O)[nH]c1=O	-27%	-1%	5%	-6%	30%
Cc1c(Cl)cnc(NC(=O)COC(=O)[C@@H](NC(=O)c2ccco2)C(C)C)c1Cl	-35%	12%	11µM*	8%	-33%
O=C1C2C3C=CC(CO)(O3)C2C(=O)N1c1ccccc1-c1ccccc1 (stereo unspecified)	-135%	0%	0.89µM*	8%	-5%
COc1ccc2ccc(O)c(CN(C)CC(=O)Nc3ccccc3C(F)(F)F)c2c1	-27%	3%	8.9µM*	-6%[57.1 µM]	-2%
O=C1C(SCCO)=C(SCCO)C(=O)c2ccccc21	3.4µM*	25%	16µM*	10µM*	50µM*!
Cc1ccc(S(=O)(=O)Cc2ccc(C(=O)N3CCc4ccccc4C3)o2)cc1	-29%	-10%	71µM*	-7%	20%
Cc1cccc(NC(=O)CCNC(=O)c2ccccc2Cl)n1	-13%	-9%	-4%	-4%	3%
C[C@@H]1OC(Nc2ccc(N=Nc3ccccc3)cc2)[C@H](O)[C@H](O)[C@H]1O (stereo partly specified)	13%	7%	14%[57.1 µM]	1%[57.1 µM]	7%
C1=Cc2ccccc2/C1=C\c1cc[cH-]c1.[Fe+2].c1cc[cH-]c1	/	/	3.2µM*	2%	/
SMILES	RGS4 inh	mIDH1 inhibitor	rTrxR1 inhibitor	TrxR1 substrate	Eya2 phos inh
Cc1c(N(C(=O)Nc2ccccc2)C2=NCC(C)S2)c(=O)n(-c2ccccc2)n1C (stereo unspecified)	-10%	5%	17%	10%	2%
N#C/C(=C/c1ccc(N2CCCCCC2)o1)c1ccc(Cl)cc1	?	11%	8.9µM*	-8%	7%
CCOC(=O)C(NC(=O)CCl)(Nc1sc(C)c(CC)c1C#N)C(F)(F)F (stereo unspecified)	-22%	2%	56µM*	-6%	4%
Cc1nc(SCC(=O)NCc2ccco2)c2c3c(sc2n1)CCCC3	-20%	-4%	?	-6%	17%[15.4 µM]
Cc1ccccc1-c1nc2c(=O)n(C)c(=O)nc-2n(C)n1	-26%	/	14µM*	13µM*	/
CCCS(=O)(=O)c1ncc(Cl)c(C(=O)Nc2c(C(=O)Nc3ccccc3)oc3ccccc23)n1	14%	11%	7%	-2%	/
CCOc1ccc(-c2cc(OC(=O)c3ccc(OC)cc3)c3c(C)oc(C)c3c(=O)c2)cc1	-29%	1%	-23%	-1%	/
CC(C)C[C@@H](N)C(=O)O	38µM*	/	/	/	/
O=c1cc(-c2ccc(O)cc2)oc2cccc(O)c12	2.1µM*	/	/	/	/
O=C1CCCC(O)=C1Sc1ccccc1C(=O)O	-48%	-6%	20%	-1%	13%
Cc1n[nH]c(=O)c2c(NC(=O)CSc3nn(-c4ccc(F)cc4)c(=S)s3)oc(C)c12	-20%	-5%	?	-11%	-16%
CC(C)Oc1cccc(C(=O)NC(=S)Nc2cccnc2)c1	-37%	2%	22µM*	-1%	2%
O=C(NC1CCCCC1)C(c1ccc(F)cc1)N(Cc1ccco1)C(=O)Cn1nnc2ccccc21 (stereo unspecified)	0%	-18%	25%	13%	7%
CCN(CC)Cc1c(O)ccc2c1O/C(=C\C=C\c1ccccc1)C2=O	-15%[11.4 µM]	2%	71µM*	-13%	27%
Nc1ncnc2oc(-c3ccco3)c(-c3ccco3)c12	?	6%	-43%[57.1 µM]	48%	5%
CS(=O)(=O)c1ccc(C(=O)OCC(=O)NC(=O)C2COc3ccccc3O2)cc1[N+](=O)[O-] (stereo unspecified)	-26%	1%	8.9µM*	-1%	-22%
O=C1OC(N2CCN(c3ccccn3)CC2)c2ccccc21 (stereo unspecified)	-16%	6%	-6%	5%	8%
CC(C)c1ccc(/C=N/Nc2cc(N3CCOCC3)nc(N3CCOCC3)n2)cc1	-39%	5%	-5%	-8%	-5%
COc1cc(/C=C2\N=C(c3ccccc3)OC2=O)ccc1OC(C)=O	11%	-7%	-1%	-4%	3%
